# Compound: CN[C@@H]1C[C@H]2O[C@@](C)([C@@H]1OC)n1c3ccccc3c3c4c(c5c6ccccc6n2c5c31)C(=O)NC4 [staurosporine]
# Assay: log2 fold change of tryptic peptide abundance, ligand vs vehicle (limited proteolysis) (log2 ratio); higher = more trypsin-susceptible (destabilized)
# Details: ligand concentration: 20 uM; sample: K562 cleared lysate; digestion: 4 min, 22 C (HT-PELSA RT4min, Orbitrap Astral)
# Sequence of UniProt Q9UL54 (Q9UL54 whole entry): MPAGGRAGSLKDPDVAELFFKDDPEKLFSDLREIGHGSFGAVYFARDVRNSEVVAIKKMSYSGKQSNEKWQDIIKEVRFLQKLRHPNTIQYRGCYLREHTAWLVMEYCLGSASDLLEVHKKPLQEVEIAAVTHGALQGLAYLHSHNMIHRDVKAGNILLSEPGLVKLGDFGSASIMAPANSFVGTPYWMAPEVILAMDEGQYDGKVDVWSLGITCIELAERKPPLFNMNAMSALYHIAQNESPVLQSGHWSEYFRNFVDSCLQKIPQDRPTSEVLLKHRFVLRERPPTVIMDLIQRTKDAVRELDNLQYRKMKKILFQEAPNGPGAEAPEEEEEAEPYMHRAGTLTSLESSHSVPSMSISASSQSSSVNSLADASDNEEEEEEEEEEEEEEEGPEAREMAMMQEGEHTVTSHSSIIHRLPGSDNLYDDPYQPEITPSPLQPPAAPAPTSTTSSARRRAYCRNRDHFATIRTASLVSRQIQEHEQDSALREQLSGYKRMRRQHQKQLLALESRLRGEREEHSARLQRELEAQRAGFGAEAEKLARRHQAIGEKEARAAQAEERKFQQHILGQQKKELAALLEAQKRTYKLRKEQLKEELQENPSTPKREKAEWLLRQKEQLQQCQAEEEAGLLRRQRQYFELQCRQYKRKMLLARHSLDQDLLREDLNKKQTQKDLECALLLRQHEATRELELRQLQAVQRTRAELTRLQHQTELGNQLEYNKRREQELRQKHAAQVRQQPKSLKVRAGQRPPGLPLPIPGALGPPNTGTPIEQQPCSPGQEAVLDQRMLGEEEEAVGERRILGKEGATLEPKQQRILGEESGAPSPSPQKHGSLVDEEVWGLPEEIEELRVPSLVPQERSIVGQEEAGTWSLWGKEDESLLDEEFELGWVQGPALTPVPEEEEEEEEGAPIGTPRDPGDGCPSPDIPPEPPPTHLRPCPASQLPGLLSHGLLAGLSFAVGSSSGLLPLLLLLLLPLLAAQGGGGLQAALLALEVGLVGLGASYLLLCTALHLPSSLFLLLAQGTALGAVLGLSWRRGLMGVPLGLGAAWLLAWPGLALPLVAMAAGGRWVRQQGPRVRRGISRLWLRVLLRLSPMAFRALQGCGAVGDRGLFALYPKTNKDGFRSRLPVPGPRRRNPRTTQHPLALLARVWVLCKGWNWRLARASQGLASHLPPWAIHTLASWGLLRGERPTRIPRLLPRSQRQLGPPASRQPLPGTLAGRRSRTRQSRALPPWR
# Sequence of UniProt P51812 (P51812 whole entry): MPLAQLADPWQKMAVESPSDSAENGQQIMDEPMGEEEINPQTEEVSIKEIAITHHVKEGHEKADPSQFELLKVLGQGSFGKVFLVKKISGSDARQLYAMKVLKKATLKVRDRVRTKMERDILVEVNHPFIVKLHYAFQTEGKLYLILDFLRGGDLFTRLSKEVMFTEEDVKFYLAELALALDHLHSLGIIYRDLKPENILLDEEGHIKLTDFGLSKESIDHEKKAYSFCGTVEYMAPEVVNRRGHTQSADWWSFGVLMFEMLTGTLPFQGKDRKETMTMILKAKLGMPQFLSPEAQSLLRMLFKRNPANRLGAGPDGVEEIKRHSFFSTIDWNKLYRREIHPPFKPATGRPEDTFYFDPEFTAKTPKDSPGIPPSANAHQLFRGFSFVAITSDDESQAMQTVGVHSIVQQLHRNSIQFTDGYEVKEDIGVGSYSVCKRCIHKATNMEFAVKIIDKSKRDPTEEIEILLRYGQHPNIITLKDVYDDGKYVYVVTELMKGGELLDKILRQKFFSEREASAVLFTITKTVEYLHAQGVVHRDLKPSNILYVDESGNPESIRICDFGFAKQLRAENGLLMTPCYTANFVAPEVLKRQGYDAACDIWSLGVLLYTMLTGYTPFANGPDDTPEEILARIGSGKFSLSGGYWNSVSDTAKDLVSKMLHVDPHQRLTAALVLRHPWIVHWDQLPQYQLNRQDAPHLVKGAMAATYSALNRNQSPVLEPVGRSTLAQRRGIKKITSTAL
# Sequence of UniProt Q70IA6 (Q70IA6 whole entry): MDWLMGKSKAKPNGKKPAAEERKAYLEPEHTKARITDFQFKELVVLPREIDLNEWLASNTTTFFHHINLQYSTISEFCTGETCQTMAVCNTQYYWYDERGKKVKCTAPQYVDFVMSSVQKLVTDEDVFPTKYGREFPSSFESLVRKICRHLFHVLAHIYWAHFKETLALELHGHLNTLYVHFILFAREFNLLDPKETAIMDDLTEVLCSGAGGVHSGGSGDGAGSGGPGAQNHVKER
# Sequence of UniProt Q15759 (Q15759 whole entry): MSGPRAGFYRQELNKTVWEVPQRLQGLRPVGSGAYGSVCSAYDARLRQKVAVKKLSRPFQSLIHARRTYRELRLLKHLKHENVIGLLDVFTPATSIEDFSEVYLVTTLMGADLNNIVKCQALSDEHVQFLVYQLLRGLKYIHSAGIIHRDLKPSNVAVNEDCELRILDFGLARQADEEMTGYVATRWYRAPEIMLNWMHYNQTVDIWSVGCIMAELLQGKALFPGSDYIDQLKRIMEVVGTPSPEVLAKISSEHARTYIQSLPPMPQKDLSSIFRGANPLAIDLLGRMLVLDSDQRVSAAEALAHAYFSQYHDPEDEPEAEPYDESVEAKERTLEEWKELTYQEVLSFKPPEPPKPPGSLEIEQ
# Sequence of UniProt Q96RR4 (Q96RR4 whole entry, looked up): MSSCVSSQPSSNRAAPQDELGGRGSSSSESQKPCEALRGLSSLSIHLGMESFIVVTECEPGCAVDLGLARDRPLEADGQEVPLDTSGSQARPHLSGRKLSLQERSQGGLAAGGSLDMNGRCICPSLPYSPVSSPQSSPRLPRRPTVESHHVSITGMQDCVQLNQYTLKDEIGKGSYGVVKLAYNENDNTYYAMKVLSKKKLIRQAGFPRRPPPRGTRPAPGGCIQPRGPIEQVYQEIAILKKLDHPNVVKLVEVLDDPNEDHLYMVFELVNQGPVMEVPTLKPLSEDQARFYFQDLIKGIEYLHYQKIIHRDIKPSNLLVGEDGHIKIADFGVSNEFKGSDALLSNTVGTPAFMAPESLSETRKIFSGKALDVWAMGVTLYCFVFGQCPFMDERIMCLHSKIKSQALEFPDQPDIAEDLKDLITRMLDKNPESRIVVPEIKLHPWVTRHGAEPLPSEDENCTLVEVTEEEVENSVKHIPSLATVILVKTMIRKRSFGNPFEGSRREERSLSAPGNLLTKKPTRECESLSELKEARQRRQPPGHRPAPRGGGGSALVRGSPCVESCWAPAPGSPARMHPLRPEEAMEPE
# Sequence of UniProt Q14376 (Q14376 whole entry): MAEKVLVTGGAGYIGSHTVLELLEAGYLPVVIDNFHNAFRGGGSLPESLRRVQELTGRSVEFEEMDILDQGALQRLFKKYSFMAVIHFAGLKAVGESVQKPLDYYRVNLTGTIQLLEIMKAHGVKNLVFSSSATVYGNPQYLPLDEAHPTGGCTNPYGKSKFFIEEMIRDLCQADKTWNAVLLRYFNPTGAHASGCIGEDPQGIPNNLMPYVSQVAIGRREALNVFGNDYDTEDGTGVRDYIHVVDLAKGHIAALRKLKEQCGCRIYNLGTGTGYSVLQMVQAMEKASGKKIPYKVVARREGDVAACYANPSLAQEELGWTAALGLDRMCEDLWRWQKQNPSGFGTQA
# Sequence of UniProt P19784 (P19784 whole entry, looked up): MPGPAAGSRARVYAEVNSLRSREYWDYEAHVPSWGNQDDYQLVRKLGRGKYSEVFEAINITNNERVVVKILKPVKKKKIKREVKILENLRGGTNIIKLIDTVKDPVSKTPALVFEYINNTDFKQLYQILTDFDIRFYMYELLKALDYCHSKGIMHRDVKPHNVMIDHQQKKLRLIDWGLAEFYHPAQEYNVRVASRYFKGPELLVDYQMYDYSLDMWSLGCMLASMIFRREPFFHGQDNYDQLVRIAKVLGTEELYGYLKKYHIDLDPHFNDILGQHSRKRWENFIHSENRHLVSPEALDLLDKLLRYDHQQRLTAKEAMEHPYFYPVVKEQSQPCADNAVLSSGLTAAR
# Sequence of UniProt Q9NSY1 (Q9NSY1 whole entry, looked up): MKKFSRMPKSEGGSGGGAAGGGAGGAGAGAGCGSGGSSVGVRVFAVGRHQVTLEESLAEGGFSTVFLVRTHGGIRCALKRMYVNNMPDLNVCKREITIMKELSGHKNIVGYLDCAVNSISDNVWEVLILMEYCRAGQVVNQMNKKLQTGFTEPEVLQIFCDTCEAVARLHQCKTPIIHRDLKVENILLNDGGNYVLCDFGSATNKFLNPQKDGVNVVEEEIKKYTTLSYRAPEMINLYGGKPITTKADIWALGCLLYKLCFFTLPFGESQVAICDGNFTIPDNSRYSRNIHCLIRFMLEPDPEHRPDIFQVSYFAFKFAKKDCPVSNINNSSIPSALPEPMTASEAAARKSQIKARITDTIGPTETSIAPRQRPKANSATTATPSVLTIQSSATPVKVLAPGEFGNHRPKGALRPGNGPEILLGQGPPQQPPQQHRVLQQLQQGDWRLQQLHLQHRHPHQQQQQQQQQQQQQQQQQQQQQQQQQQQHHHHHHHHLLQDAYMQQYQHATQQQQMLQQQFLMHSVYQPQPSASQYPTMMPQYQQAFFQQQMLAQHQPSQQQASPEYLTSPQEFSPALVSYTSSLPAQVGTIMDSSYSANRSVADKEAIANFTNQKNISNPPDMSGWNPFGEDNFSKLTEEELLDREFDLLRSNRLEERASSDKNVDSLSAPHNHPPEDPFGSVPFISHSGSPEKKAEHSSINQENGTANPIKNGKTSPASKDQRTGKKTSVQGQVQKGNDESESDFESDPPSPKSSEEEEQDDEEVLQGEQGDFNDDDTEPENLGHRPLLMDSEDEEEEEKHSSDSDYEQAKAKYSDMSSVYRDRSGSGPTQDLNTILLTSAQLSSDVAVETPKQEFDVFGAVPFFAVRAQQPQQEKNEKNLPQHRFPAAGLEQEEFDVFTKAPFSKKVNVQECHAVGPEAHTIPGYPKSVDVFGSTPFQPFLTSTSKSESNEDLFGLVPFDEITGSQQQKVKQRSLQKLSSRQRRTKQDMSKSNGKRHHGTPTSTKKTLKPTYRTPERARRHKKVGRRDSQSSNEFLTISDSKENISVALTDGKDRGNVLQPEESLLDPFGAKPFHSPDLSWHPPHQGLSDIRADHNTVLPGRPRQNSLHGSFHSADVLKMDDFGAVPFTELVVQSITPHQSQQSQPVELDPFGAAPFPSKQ
row,Target,log2 fold change
1,"HERC1 (peptide sequence: VMTCVWCNKK, peptide start residue: 3431) (UniProt Q15751)",0.958
2,"UniProt P51812 (peptide sequence: DILVEVNHPFIVK, peptide start residue: 120)",-0.86
3,"MOB2 (peptide sequence: ITDFQFK, peptide start residue: 35) (UniProt Q70IA6)",0.834
4,"UniProt P19784 (peptide sequence: HLVSPEALDLLDKLLR, peptide start residue: 292)",-2.25
5,"TAOK2 (peptide sequence: ERPPTVIMDLIQR, peptide start residue: 284) (UniProt Q9UL54)",-2.3
6,"GALE (peptide sequence: MCEDLWR, peptide start residue: 329) (UniProt Q14376)",0.379
7,"UniProt Q9NSY1 (peptide sequence: DGVNVVEEEIKK, peptide start residue: 212)",-4.3
8,"MAPK11 (peptide sequence: ILDFGLAR, peptide start residue: 166) (UniProt Q15759)",-1.18
9,"CAMKK2 (peptide sequence: FYFQDLIK, peptide start residue: 291) (UniProt Q96RR4)",-2.2

# — the supplement of paper PMC12819154, “High-throughput peptide-centric local stability assay extends protein–ligand identification to membrane proteins, tissues and bacteria” (Nature Structural & Molecular Biology, 2025)
